An excerpt weighted towards active compounds, which were near 5.6% of everything screened.
PHOSPHO1 inh: PHOSPHO1 (human) inhibition; inhibition, % at 13.3 µM; 290,000 tested, 1.1% active; Q8TCT1; recombinant PHOSPHO1, absorbance phosphatase assay; in the data active means inhibition above about 60%
Target sequence (Q8TCT1 whole entry, looked up): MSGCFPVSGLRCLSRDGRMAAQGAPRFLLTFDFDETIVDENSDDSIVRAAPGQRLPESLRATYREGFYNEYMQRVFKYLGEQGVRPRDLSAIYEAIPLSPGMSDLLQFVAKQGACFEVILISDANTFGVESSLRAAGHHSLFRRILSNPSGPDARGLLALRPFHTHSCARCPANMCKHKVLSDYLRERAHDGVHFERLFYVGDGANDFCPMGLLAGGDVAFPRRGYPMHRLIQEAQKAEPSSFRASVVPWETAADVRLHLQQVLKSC
PfM18AAP inh: blocks P. falciparum M18 aspartyl aminopeptidase | recombinant PfM18AAP, H-Glu-NHMec fluorogenic cleavage | 290,000 tested, 1.2% active | inhibition, % at 7.35 µM;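 active means inhibition above the campaign mean inhibition over all tested compounds plus 3 SD, cut at about 28% in these data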;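 further: 0% = plate median of test compound wells and 100% = 2 mM ZnCl2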
ALR inh: human ALR oxidase inhibition via reduced H2O2; P55789; purified ALR, DTT oxidation, H2O2 HRP-luminol luminescence; inhibition, % (test concentration not listed); 290,000 tested, 3.8% active; AID 485317;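 active means mean replicate inhibition above about 79%, with every replicate also reaching it, limit read from the data; inconclusive means only one of the two criteria met; inactive means mean below limit and not every replicate reaching it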
Target sequence (P55789 whole entry, looked up): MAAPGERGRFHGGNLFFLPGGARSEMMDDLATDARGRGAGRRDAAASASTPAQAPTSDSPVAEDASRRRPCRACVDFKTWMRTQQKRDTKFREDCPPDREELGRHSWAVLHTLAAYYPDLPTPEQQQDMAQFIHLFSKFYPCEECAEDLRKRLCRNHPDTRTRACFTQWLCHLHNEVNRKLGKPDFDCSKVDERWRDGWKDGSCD
H9c2 protect: protects H9c2 cardiomyocytes from peroxide injury. AID 588492. protection from H2O2 cell death, % at 20 µM. H2O2 injury protection, ATPLite, 2 h. 360,000 tested, 0.63% active;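 active means compounds giving at least 50% protection of heart cells from peroxide-induced death in the single-dose screen, raw or plate-pattern-corrected value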;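 further: 0% = DMSO wells with peroxide and 100% = DMSO wells without peroxide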
PfG6PD inh: PfG6PD (Plasmodium falciparum) enzyme inhibition; AID 504690; inhibition, % at 20 µM; PfGluPho enzyme, NADPH resazurin-diaphorase fluorescence; 350,000 tested, 0.78% active;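 active means inhibition reaching at least a set limit at 20 µM in the primary screen, cut at about 59% in these data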;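 further: 0% = DMSO wells with substrate and 100% = DMSO wells lacking glucose-6-phosphate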
* = called active by the depositor; ? = inconclusive; . = no result given.

SMILES	PHOSPHO1 inh	PfM18AAP inh	ALR inh	H9c2 protect	PfG6PD inh
O=C(Nc1ccc(F)cc1F)NC1CCCCCCC1	61.0*	4.6	-2.7	-1.2	9.0
CCN(CC)c1ccc(NC(=O)c2ccccc2F)cc1S(=O)(=O)Nc1ccccc1OC	64.3*	5.1	-7.6	-10.7	52.3
Fc1cc(Cl)cc2ccc(-c3ccccc3)nc12	.	.	.	-4.8	.
OCc1ccccc1-c1cnc2sc(NCc3ccc(F)cc3)nn12	.	.	.	8.7	.
O=C(c1ccc2c(c1)C(=O)N(Cc1ccco1)C2O)N1CCOCC1 (stereo not given)	-5.3	10.8	87.1*	-1.5	-11.3
COc1cc(C(=O)Nc2cccc(C(C)=O)c2)cc(OC)c1OC	24.8	-0.1	4.1	8.1	3.3
COc1cccc(NC(=O)C2C3C=CC(O3)C2C(=O)NCc2cccnc2)c1 (stereo not given)	7.2	-6.6	98.0*	-1.3	-8.9
C#CCSc1nnc(CSc2nc3ccccc3s2)n1-c1ccccc1	75.7*	-0.3	-4.4	-19.1	-4.6
Cc1noc(C)c1C(=O)N1CCCC(Nc2ccc(C(C)C)cc2)C1 (stereo not given)	37.5	2.6	98.1*	-2.2	-11.8
COC(=O)[C@@]12CCCCN1[C@H](c1ccc(-c3cc(C(C)=O)cs3)cc1)[C@H]1C(=O)N(C)C(=O)[C@H]12	.	.	1.5	56.1*	16.0
CNS(=O)(=O)c1cc(-c2nnc(Nc3ccc(NC(C)=O)cc3)c3ccccc23)ccc1C	47.9	3.9	3.1	15.4	20.3
Fc1ccc(C(c2nnnn2C2CCCC2)N2CCc3ccccc32)cc1 (stereo not given)	4.4	7.7	91.5*	-6.0	9.0
CC(C(=O)NCc1cccnc1)c1ccc([N+](=O)[O-])cc1 (stereo not given)	18.5	-9.6	7.5	0.4	-23.3
Cc1c(O)nc(SCC(=O)Nc2nccs2)n(-c2ccccc2F)c1=O	8.2	-0.3	98.9*	8.9	12.2
Cc1ccc(/C=c2/sc3nnc(-c4ccccc4Cl)n3c2=O)o1	92.3*	8.1	-0.6	4.0	17.9
CS(=O)(=O)c1ccc(C(=O)OCC(=O)Nc2cccnc2Cl)cc1[N+](=O)[O-]	.	.	66.0	-11.8	4.8
Cn1c(=O)c2sccc2n2c(CCCC(=O)NC3CCN(Cc4ccccc4)CC3)nnc12	-3.2	-0.1	-5.7	3.6	-22.8
CCOc1ccccc1N1CC(C(=O)Nc2ccccc2N2CCCC2)CC1=O (stereo not given)	.	.	87.7*	2.1	-3.5
Cc1ccc(OCCC(=O)N2CCN(c3ccc(O)cc3)CC2)cc1	-0.3	13.1	99.6*	-4.6	57.9
O=C(OCCN1C(=O)c2ccccc2C1=O)c1ccco1	-41.5	-1.6	-0.3	3.3	3.3
CCCCNC(=O)CC1N=C2c3ccccc3N=C(SCC(=O)Nc3cccc(OC)c3)N2C1=O (stereo not given)	26.3	-8.6	84.0*	3.2	11.8
Cc1ccc(C)c(NC(=O)CCC(=O)N/N=C/c2ccc3c(c2)OCO3)c1	40.4	1.1	-6.2	-6.8	-2.9
CC(C)(C)C(=O)Nc1cccc(-c2nnc(-c3cccc(NC(=O)C(C)(C)C)c3)o2)c1	-1.1	3.1	-5.4	64.1*	-10.2
COc1ccc(C(=O)Nc2cc(C(C)=O)c(C)oc2=O)cc1	36.7	-11.8	92.3*	-0.9	-20.3
CCNc1nc(OC)nc(N(OC)S(=O)(=O)c2ccc(C)cc2)n1	19.7	-7.2	82.0*	3.6	5.2
SMILES	PHOSPHO1 inh	PfM18AAP inh	ALR inh	H9c2 protect	PfG6PD inh
COc1ccc(CCNC(=O)CSc2ccc(NC(C)=O)cc2)cc1OC	31.0	8.2	98.5*	9.2	-0.2
Cc1nn(-c2ccccc2)c2sc(-c3n[nH]c(=S)o3)cc12	38.1	0.5	97.8*	-6.9	-10.3
Cc1cc(OC(C)C(=O)NCCCn2ccnc2)c2c(C)c(C)c(=O)oc2c1 (stereo not given)	54.3	2.1	-2.8	3.2	2.7
COc1ccc(CC(=O)OCC(=O)c2ccc(F)cc2)cc1	.	.	-4.1	-2.1	31.7
Cc1cccc(NC(=O)CCCC(=O)OC(C)C(=O)c2ccccc2)c1 (stereo not given)	16.1	-4.9	0.7	0.4	6.2
COc1cc(/C=N/NC(=O)c2ccc3c(c2)OCO3)ccc1O	42.7	7.7	98.7*	-8.7	-9.7
COc1ccc(-c2[nH]ncc2-c2ccc(Cl)cc2)c(O)c1	21.3	-4.5	18.3	-6.0	-3.6
Cc1cc(C)c(S(=O)(=O)Oc2ccccc2[N+](=O)[O-])c(C)c1	.	.	.	-12.2	15.7
CN(C)c1ccc(C(=S)N2CCOCC2)cc1	0.6	-4.2	98.8*	9.6	-9.1
Cc1cccc(N2C(=O)CC(Sc3ncn[nH]3)C2=O)c1 (stereo not given)	6.7	15.0	2.4	-20.0	-4.3
O=C(O)CCC(=O)NNC(=O)c1ccc([N+](=O)[O-])cc1	23.6	-8.4	.	-7.9	-13.0
COC(=O)CSc1nc(N)c2c3c(sc2n1)CCCC3	9.2	28.5*	-5.4	0.0	24.5
O=C(O)c1ccccc1-c1c2cc(I)c(=O)c(I)c-2oc2c(I)c(O)c(I)cc12	.	.	81.6*	-4.9	-121.9
CC(=O)Nc1ccc(S(=O)(=O)NC(C)C(=O)NC(C)c2ccccc2)cc1 (stereo not given)	-14.2	4.0	98.7*	6.6	-10.5
CC(C)(C)OC(=O)N1CCC[C@H]1C(=O)N/N=C/c1ccc2ncccc2c1	16.2	-2.2	-5.8	0.6	-12.8
CC(=O)Nc1ccc(S(=O)(=O)Nc2nc3ccccc3nc2Nc2ccc(C(=O)O)c(O)c2)cc1	.	.	98.2*	1.0	1.1
COc1ccc(NC(=O)CCc2nnc3ccc(N4CCC(C)CC4)nn23)cc1OC	48.8	5.3	-32.8	1.2	12.3
COc1ccc(CC(=O)N2CCN(C(=O)Cc3ccc(OC)c(OC)c3)CC2)cc1OC	.	.	.	0.3	2.5
CCCCCn1ccc(=N)cc1	93.4*	0.3	-3.0	-22.0	3.9
Fc1cccc(/C=N/Nc2ccccn2)c1	27.1	-0.8	49.2	-10.1	9.9
CCN(CC)c1ccc(C=Nc2ccccc2)c(O)c1	8.2	2.8	21.8	14.4	13.6
CCOC(=O)[C@H]1[C@H]2COc3ccc(Br)cc3[C@@H]2N2C(=O)c3cc(OC)c(OC)cc3NC(=O)[C@@]12C	.	.	.	50.5*	4.4
CN(CCO)CC(O)CN(c1ccccc1)c1ccccc1 (stereo not given)	15.9	5.7	98.7*	8.6	-5.2
O=C(CNC(=O)C(c1ccccc1)c1ccccc1)N/N=C/c1ccc(O)cc1O	28.1	16.6	.	56.5*	-6.3
CC(C)[C@H](N)c1nnc(SCc2ccc(Cl)cc2)o1	6.0	-4.6	-0.9	3.7	-5.0
Nc1ccc2c(c1)C1(CCC2)NC(=O)NC1=O (stereo not given)	.	.	.	-4.4	-12.5
CNC(=O)c1ccc(Nc2nnc(-c3ccc(C(N)=O)cc3)c3ccccc23)cc1	32.6	0.1	-16.2	11.9	-15.6
O=C(/C=C/c1ccco1)NC(=S)Nc1ccccn1	32.5	18.4	98.7*	-1.8	10.7
Cc1ccc2c(C)nc(Nc3nc(CSc4nc5ccccc5[nH]4)cc(=O)[nH]3)nc2c1	17.6	2.1	-3.7	69.0*	13.0

Screening results from PubChem.
